This is a sample that favours compounds with a hit; in the whole collection about 4.1% have one here.
hgDAF12 agonist: hgDAF-12 agonism, primary luciferase screen | 370,000 tested, 1.8% active | HEK293 GAL4-hgDAF12 UAS-luciferase reporter, agonist luminescence; normalized to butyrate control | activation, % at 6.8 µM;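 active = activation above a cutoff set at the mean of all screened compounds plus 3 SD, cut at about 10% in these data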;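 also: 0% = DMSO wells and 100% = sodium butyrate wells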
DAX1 inh-1: inhibitors of human orphan nuclear receptor DAX1 (NR0B1). P51843. HEK293 Gal4-DAX1 luciferase reporter, luminescence. inhibition, % at 6.75 µM. 340,000 tested, 0.99% active. AID 504766;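 active = inhibition above the mean over all tested compounds plus 3 SD, cut at about 4.2% in these data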;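 also: 0% = DAX1-transfected cells with DMSO and 100% = empty-vector control cells with DMSO; inhibition shows as a rise in luminescence from relieved DAX1 repression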
Target sequence (P51843 207-470 limits assumed): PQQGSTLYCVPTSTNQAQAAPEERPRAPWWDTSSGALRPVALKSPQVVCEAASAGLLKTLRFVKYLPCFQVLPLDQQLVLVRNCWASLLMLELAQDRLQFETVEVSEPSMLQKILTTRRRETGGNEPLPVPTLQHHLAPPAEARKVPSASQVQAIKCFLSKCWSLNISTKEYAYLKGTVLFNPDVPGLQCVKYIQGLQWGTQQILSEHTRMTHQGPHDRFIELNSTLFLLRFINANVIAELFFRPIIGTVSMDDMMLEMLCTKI
DAX1 inh-2: blocks DAX1 repression of SF-1 activated StAR promoter; HEK293T StAR-luciferase reporter, SF-1/DAX-1 repression relief; inhibition, % at 6.8 µM; 370,000 tested, 1.1% active;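 active = inhibition above the mean over all tested compounds plus 3 SD, cut at about 3.6% in these data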;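 also: 0% = DAX-1 cells with DMSO and 100% = cells lacking DAX-1 with DMSO; higher inhibition means more luminescence from relief of DAX-1 repression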
ssDAF-12 act: S. stercoralis DAF-12 activation, primary screen | HEK293 ssDAF-12/GRIP1 lit1-tk-luc reporter, luminescence; % of 3 µM dafachronic acid response | activation, % at 6.8 µM | 370,000 tested, 1% active | AID 652126;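 active = activation above the mean over all tested compounds plus 3 SD, cut at about 0.9% in these data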;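 also: 0% = DMSO-only wells and 100% = 3 µM delta7-dafachronic acid wells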
hcDAF-12 act: activates DAF-12 receptor from parasite H. contortus; HEK293 hcDAF-12 lit1-tk-luc reporter, luminescence; 0% DMSO, 100% Δ7-dafachronic acid; activation, % at 6.8 µM; 370,000 tested, 1.4% active; AID 652067;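 active = activation above the mean of all tested compounds plus 3 SD, cut at about 5.5% in these data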;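 also: 100% = response to 3 µM Δ7-dafachronic acid high control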
Active calls of the source: *; nt = not tested or not shown.

SMILES | hgDAF12 agonist | DAX1 inh-1 | DAX1 inh-2 | ssDAF-12 act | hcDAF-12 act
COc1cccc2c1C(=O)c1c(O)c3c(c(O)c1C2=O)C[C@@](O)(C(=O)CO)C[C@@H]3O[C@H]1C[C@H](N)[C@H](O)[C@H](C)O1 | -7 | -3 | -6 | 2.2* | 5
C[C@@H]1ON(C)[C@H]2C[C@H]3c4cc(Nc5ccccc5)ccc4CCN3C[C@@H]12 | -1 | nt | 0 | -1 | -2
COCCNC(=O)c1nc2ccccc2s1 | 2 | 0 | 1 | -1 | 5
Oc1ccc(/C=N/N2CCOCC2)c(O)c1O | 5 | 6.2* | -1 | -2 | 0
CCOC(=O)c1cc2cc3ccccc3cc2[nH]1 | 9 | 2 | 1 | 1.0* | 4
Cc1cc(/C=C(\C#N)C(=O)NC2CC2)c(C)[nH]1 | 12* | 3 | 3 | 0 | 0
O=C(O)C(=O)Cc1c[nH]c2ccccc12 | 3 | 2 | -1 | 1.2* | 1
Nc1ccn([C@@H]2O[C@H](C(=O)N3CCN(C(=O)N4CCCCC4)CC3)[C@@H](O)[C@H]2O)c(=O)n1 | 0 | nt | 1 | -1 | -1
CS(=O)(=O)c1ccc(Cl)c(NC(=O)CN2CCCC2c2ccc3c(c2)OCCCO3)c1 (centres undefined) | 11* | 0 | -3 | -1 | -1
COC(=O)N1C2CCCCC2=NN(c2ccccc2)N1C(=O)OC (centres undefined) | -4 | nt | 2 | -1 | 0
O=C(Cn1cnc2ccccc2c1=O)N1CCN(S(=O)(=O)c2ccc(F)cc2)CC1 | -1 | 0 | 3.6* | -1 | 1
Cc1cc(N2CCN(CC(C)(C)O)C[C@@H]2C)ccc1N1CCN(CC(C)(C)O)[C@H](C)C1 | -6 | nt | 1 | -1 | -3
COc1ccc(CNCC#Cc2ccc(C(F)(F)F)cc2)c(OC)c1 | 2 | nt | -1 | -1 | 1
CC1(C(=O)NS(=O)(=O)c2cccc(OC(F)F)c2)CCN1C(=O)Cc1cccs1 (centres undefined) | 1 | nt | 1 | -2 | 2
COC(=O)/C=C1\OC(c2ccccc2)c2ccccc21 (centres undefined) | 1 | nt | -1 | -1 | 1
COC(=O)c1cn(Cc2cccnc2)c(=O)c2ccccc12 | -1 | -1 | 0 | 0.9* | -2
CCCOc1ccc(C(=O)Nc2ccc(Cl)cn2)cc1 | 10 | -1 | 3 | 0 | 5.8*
O=c1nc2c(O)cccn2c2c1c(=O)[nH]c1ccccc12 | -1 | 1 | 1 | -1 | 3
COCCNc1nc(NCCN2CCNC2=O)c2sc(-c3ccccc3)cc2n1 | -2 | nt | -1 | -1 | -2
COc1ccccc1NC(=O)c1cc(C(=O)Nc2ccccc2OC)cc(N2C(=O)CCC2=O)c1 | -2 | 0 | 0 | -1 | -2
Clc1ccc2nc(-c3cccc(Br)c3)c(Cc3ccsc3)n2c1 | 10 | nt | 4 | 0 | 1
Cc1ccc(NC(=O)N2CCCC2)cc1Cl | 0 | 0 | 1 | 0 | -1
O=C1C(C2=NC(c3ccccn3)C3C(=O)N(c4ccccc4)C(=O)C23)=C(O)c2ccccc21 (centres undefined) | -1 | 4.3* | 0 | -1 | -2
COC(=O)C1=C(C)Nc2ccc(C)cc2S1 | 5 | 4.2* | 1 | 0 | 2
CCOC(=O)C1CCN(C(=O)C(C)(C)NC(=O)Nc2ccc(C(F)(F)F)cc2Cl)CC1 | -1 | nt | nt | -2 | -1
SMILES | hgDAF12 agonist | DAX1 inh-1 | DAX1 inh-2 | ssDAF-12 act | hcDAF-12 act
CCOc1ccc(NC(=O)c2ccc(OC)cc2)cc1 | 13* | -1 | 1 | -1 | 0
CN(C)N1C(N)=C(C#N)C(c2cccnc2)C2=C1CCCC2=O (centres undefined) | 1 | 1 | 0 | -1 | 2
O=C1NC(=S)N/C1=C/c1cccnc1 | 12* | 3 | 0 | -2 | -2
N#Cc1cccn1-c1nccc(-c2cccs2)n1 | 8 | 1 | 0 | 1.7* | 3
O=C(c1cccc(S(=O)(=O)N2CCCCC2)c1)N1CCc2ccccc21 | -2 | 0 | 0 | -1 | 5.9*
Oc1ccc(/C=C/c2ccc3ccccc3n2)cc1 | 0 | -7 | 0 | -2 | 1
COc1ccccc1Cn1c(C)c(C(=O)NCCC#N)sc1=O | -1 | nt | 0 | -1 | -2
O=C(O)CSc1cc(NS(=O)(=O)c2cccc([N+](=O)[O-])c2)c2ccccc2c1O | 0 | 0 | -1 | 1.0* | 4
CCOC(=O)CCCNC(=O)OC1CCC12CCC(c1ccccc1)CC2 (centres undefined) | 2 | nt | -1 | -1 | 1
COc1cc(NC(=O)COC(=O)CO/N=C(\C)c2ccc3c(c2)OCO3)cc(OC)c1 | 3 | 0 | 0 | -1 | -1
Cc1cc(C(=O)NC2CC(C)(C)Cc3c2cnn3-c2cccc(F)c2)nn1C (centres undefined) | -2 | 0 | 2 | -1 | 2
O=C(NCC1CCCO1)C(=O)N/N=C/c1ccc(OCc2ccccc2Cl)cc1 (centres undefined) | 1 | -1 | -1 | -1 | 0
CSCCC(N=C(NS(=O)(=O)c1ccccc1)c1ccccc1)C(=O)O (centres undefined) | -2 | 0 | -1 | 2.4* | -2
CCOC(=O)C1CSCCS(=O)(=O)N1Cc1cc(F)ccc1Br (centres undefined) | 2 | nt | -1 | -1 | 0
O=C(NC(Cc1c[nH]c2ccccc12)C(=O)O)/C(=C/c1ccc(F)cc1)NC(=O)c1ccccc1 (centres undefined) | 2 | 2 | 0 | 0.9* | 5
O=C(C1CCN(S(=O)(=O)c2cccc3cccnc23)CC1)N1CCN(c2ccccc2)CC1 | 12* | 2 | 0 | -1 | 1
Cc1cn([C@H]2C[C@H](O)[C@@H](CNCc3ccc(F)c(N4CCOCC4)c3)O2)c(=O)[nH]c1=O | -1 | 2 | 1 | -1 | 0
O=C(O)c1cccnc1Sc1ccccc1 | -1 | 1 | 0 | -1 | -2
Cc1cc([N+](=O)[O-])ccc1NC(=O)/C=C/c1cccs1 | 12* | 1 | -1 | -1 | -1
CC(C)(C)c1csc(NC(=O)c2ccc(Br)o2)n1 | 3 | 0 | 0 | 0 | -1
O=C(OCC#CCSc1nnc(-c2cccc3ccccc23)o1)c1ccncc1 | 2 | nt | nt | -1 | -3
Cc1oc(-c2ccc(Cl)cc2)nc1CS(=O)CC(=O)NCc1ccco1 (centres undefined) | 11* | 0 | 0 | -1 | -2
O=C(c1cc2ccccc2oc1=O)N(Cc1ccccc1F)C1CCS(=O)(=O)C1 (centres undefined) | 5 | 1 | 2 | -1 | 5.8*
O=C(CSc1nnc(NC(=O)c2ccc3c(c2)OCO3)s1)NCc1ccco1 | 13* | -2 | 2 | 0 | 5.9*
O=C(N/N=C1\CC(c2ccccc2)Oc2ccccc21)c1ccccn1 (centres undefined) | 1 | 0 | 3.8* | -1 | 4
OC(c1ccccc1)(c1ccccc1)C1CCN(CCCOc2ccccn2)CC1 | 4 | nt | 0 | -1 | -1

Source: PubChem BioAssay
